Results taken from PubChem BioAssay (NCATS).
Records with an inconclusive call do not appear. Active and inactive are the calls of the source. Calls follow the shape of the dose curve; as a rule, active = well fitted curve in the direction sought with a large enough effect; inconclusive = small, poorly fitted or top-dose-only effect, or another doubt; inactive = no such curve, though single readings can be large; an effect the other way counts as inactive or inconclusive.

Tests used:
[1] = UWB1.289 Cancer Cell Toxicity qHTS against the NCATS CANVASS Library (AID 1347347); also: nearly all actives have a fitted effect of over 60% in size; also: potency is read from the fitted curve at half-maximal effect
Method in brief: (§1)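 Following a 4 h pre-incubation of 1000 seeded cells, compounds were pinned in an 11-pnt dilution series and left for 72 h; viability then came from CellTiter-Glo.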

[2] = SW1088 Cancer Cell Toxicity qHTS against the NCATS CANVASS Library (AID 1347350); also: nearly all actives have a fitted effect of over 75% in size; also: potency is read from the fitted curve at half-maximal effect
Method in brief: as §1

[3] = COV-362 Cancer Cell Toxicity qHTS against the NCATS CANVASS Library (AID 1347352); also: series mostly up to about 38 µM
Method in brief: (§2)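 Toxicity was measured as CellTiter-Glo luminescence after 72 h exposure to an 11-point compound series. Compound was added to 1000 cells/well 4 h after seeding.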

[4] = A2780 Cisplatin Sensitive Ovarian Cancer Cell Toxicity qHTS against the NCATS CANVASS Library (AID 1347353); also: nearly all actives have a fitted effect of over 60% in size; also: potency is read from the fitted curve at half-maximal effect
Method in brief: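 Cisplatin-sensitive A2780 ovarian cells (750/well) received compound in 11 concentrations, and were incubated 72 h at 37 °C. ATP content was measured by ATPLite luminescence; bortezomib served as control.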

[5] = HPAF-II 12hr Apoptosis Induction qHTS against the NCATS CANVASS Library (AID 1347358)
Method in brief: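 Caspase-3/7 activation by DEVD-substrate luminescence (Caspase-Glo 3/7, 15 min, room temperature) after a 12-hour compound exposure in 11 concentrations, of HPAF-II pancreatic cells seeded at 500/well in DMEM with 10% FBS.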

[6] = test system: NAD(P)H diaphorase (Clostridium kluyveri); assay: Diaphorse counterscreen qHTS: Assay Interference Panel against the NCATS CANVASS Library (AID 1347362)
Method in brief: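 Counterscreen for coupling-enzyme interference: resorufin fluorescence from resazurin/NADH turnover, read after 5 min at room temperature. Compounds were tested over an 11-point series after 15 min dark preincubation with diaphorase in PBS-Tween.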

[7] = target: Luciferin 4-monooxygenase (Photinus pyralis) (UniProt P08659); assay: Firefly luciferase counterscreen qHTS: Assay Interference Panel against the NCATS CANVASS Library (AID 1347363); also: series mostly up to about 57 µM
Luciferin 4-monooxygenase (Photinus pyralis), sequence (P08659 whole entry, looked up): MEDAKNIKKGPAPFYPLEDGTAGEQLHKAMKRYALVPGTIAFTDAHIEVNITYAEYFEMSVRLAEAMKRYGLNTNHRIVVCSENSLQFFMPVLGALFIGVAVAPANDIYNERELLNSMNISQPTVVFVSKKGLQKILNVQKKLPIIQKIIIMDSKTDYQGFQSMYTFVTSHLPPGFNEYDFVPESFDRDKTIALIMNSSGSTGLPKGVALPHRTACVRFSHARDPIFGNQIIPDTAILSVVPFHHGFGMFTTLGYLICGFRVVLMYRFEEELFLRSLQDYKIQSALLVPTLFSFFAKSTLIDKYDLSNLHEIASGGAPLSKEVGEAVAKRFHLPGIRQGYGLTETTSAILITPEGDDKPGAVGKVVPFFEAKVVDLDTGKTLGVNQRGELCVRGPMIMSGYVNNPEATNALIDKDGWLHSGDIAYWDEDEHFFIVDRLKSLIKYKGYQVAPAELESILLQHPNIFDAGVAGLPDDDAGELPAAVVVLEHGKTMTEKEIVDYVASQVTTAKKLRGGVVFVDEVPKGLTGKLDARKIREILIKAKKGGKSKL
Method in brief: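 Luminescence inhibition readout: compounds (11-point qHTS) sat 15 min at room temperature with substrate mix (0.013 mM luciferin and ATP), then firefly luciferase was added and signal read 5 min later.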

[8] = KB-8-5-11 Cancer Cell Toxicity qHTS against the NCATS CANVASS Library (AID 1347364); also: nearly all actives have a fitted effect of over 75% in size; also: potency is read from the fitted curve at half-maximal effect
Method in brief: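 Viability read as CellTiter-Glo luminescence after 72 h at 37 °C, 5% CO2. 11-point compound series on 500 KB-8-5-11 cells/well in DMEM/10% FBS. Follow-up plating included 1 uM tariquidar in the medium.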

[9] = SDT Cancer Cell Toxicity qHTS against the NCATS CANVASS Library (AID 1347365); also: nearly all actives have a fitted effect of over 60% in size; also: potency is read from the fitted curve at half-maximal effect
Method in brief: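 Cytotoxicity taken from CellTiterGlo ATP luminescence after 72 hr at 37C, 5% CO2. Canine glioma line SDT, 500 cells/well, treated at 11 concentrations; bortezomib dose series as control.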

[10] = G06 Cancer Cell Toxicity qHTS against the NCATS CANVASS Library (AID 1347368); also: nearly all actives have a fitted effect of over 60% in size; also: potency is read from the fitted curve at half-maximal effect
Method in brief: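 Viability measured by CellTiterGlo ATP luminescence after 72 hr at 37C, 5% CO2. Canine G06 glioma cells plated at 500/well. Compounds tested as 11-point qHTS titrations.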

[11] = DH5-alpha competent E. coli microbial cell viability qHTS against the NCATS CANVASS Library (AID 1347377); settings: outcome: dose series up to 46.1 µM unless noted
Method in brief: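 Bacterial viability as ATP-dependent luminescence (BacTiter-Glo), read after overnight 37 °C exposure of DH5-alpha competent E. coli to compounds in 11-point titration.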

[12] = qHTS for Antimalaria activity screened against the NCATS CANVASS Library (AID 1347380); also: nearly all actives have a fitted effect of over 40% in size; also: potency is read from the fitted curve at half-maximal effect
Method in brief: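 SYBR Green fluorescence at 485/535 nm was read 18 hr after lysis. This followed a 72 hr incubation at 37C in 5% O2, 5% CO2 of Dd2-infected erythrocytes (0.3% parasitemia, 2.5% final hematocrit) with compounds titrated over 11 concentrations.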

[13] = qHTS for activators of Nrf2/ARE signaling pathway screened against the NCATS CANVASS Library (AID 1347391); also: nearly all actives have a fitted effect of over 60% in size; also: potency is read from the fitted curve at half-maximal effect
Method in brief: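 Eleven-point qHTS, 16 h treatment of HepG2 cells carrying an ARE-driven beta-lactamase reporter; CCF4 ratio read (405 nm excitation, 460 and 530 nm emission), with CellTiter-Glo ATP luminescence for viability.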

[14] = Vero-766 cells viability qHTS against the NCATS CANVASS Library: Counterscreen for Zika virus inhibition assay (AID 1347394); also: nearly all actives have a fitted effect of over 60% in size; also: potency is read from the fitted curve at half-maximal effect
Method in brief: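 Uninfected Vero 766 (African green monkey) cells, 1000/well, attached overnight, then exposed 72 h at 37C to compounds (11-point qHTS). Viability read by CellTiter-Glo luminescence; media-only wells served as 100% inhibition.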

[15] = Panc-1005 Cancer Cell Toxicity qHTS against the NCATS CANVASS Library (AID 1347349); also: nearly all actives have a fitted effect of over 60% in size; also: potency is read from the fitted curve at half-maximal effect
Method in brief: as §1

[16] = UWB1.289-WTBRCA1 Cancer Cell Toxicity qHTS against the NCATS CANVASS Library (AID 1347354); also: potency is read from the fitted curve at half-maximal effect
Method in brief: as §2

[17] = HEK293 12hr Apoptosis Induction qHTS against the NCATS CANVASS Library (AID 1347361); also: potency is read from the fitted curve at half-maximal effect
Method in brief: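 Read-out: Caspase-Glo 3/7 luminescence (DEVD substrate), 15 min RT. Preceded by 12 h compound exposure of HEK293, 500 cells/well, 11-pt qHTS titration; doxorubicin titration as control.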

Measured: Potency

Oc1ccc(/C=C2/c3cc(O)cc(O)c3C(c3ccc(O)cc3)[C@H]2c2cc(O)cc(O)c2)cc1 (stereo not given in full)
inactive: [2] | [3] | [4] | [5] | [6] | [7] | [8] | [9] | [10] | [11] | [12] | [13] | [14]
active: [1] 3750 nM

CC1=CC2=C[C@H](C)C[C@@]23OC(=C(C)C3=O)CC(C)(C)/C=C/C1=O
active: [15] 943 nM | [2] 5950 nM | [4] 209 nM | [16] 11800 nM | [17] 935 nM | [8] 2090 nM | [9] 662 nM | [10] 833 nM | [12] 2360 nM | [13] 74.1 nM
inactive: [5] | [6] | [11]

CCCCCCCCCCCCCCCC(=O)OC/C=C(\C)CCCC(C)CC(C)C(C)C (stereo not given)
inactive: [1] | [2] | [3] | [4] | [16] | [17] | [6] | [7] | [8] | [9] | [10] | [11] | [13] | [14]
active: [12] 1.9 nM

C/C(=C\[C@H](C)C(=O)CCCC1CC(=O)NC(=O)C1)[C@@H]1OC(=O)/C=C/CC/C=C/C[C@@H](O)[C@@H]1C
inactive: [6] | [7] | [11] | [13] | [14]
active: [1] 2110 nM | [15] 1880 nM | [4] 833 nM | [9] 935 nM | [10] 1050 nM

CO[C@H]1/C=C/CC[C@@H](S[C@@H]2O[C@H](CO)[C@@H](O)[C@H](O)[C@H]2O)CC(=O)O[C@@H](/C(C)=C/[C@H](C)C(=O)CCCC2CC(=O)NC(=O)C2)[C@@H](C)[C@@H]1O
inactive: [6] | [11] | [12] | [13] | [14]
active: [1] 2980 nM | [15] 4210 nM | [4] 1050 nM | [9] 1180 nM | [10] 1480 nM

C=CC(C)(C)C(=O)[C@@H](C)[C@@H]1CC[C@](C)(C=C)O1
inactive: [15] | [2] | [3] | [16] | [5] | [17] | [6] | [7] | [8] | [9] | [10] | [11] | [12] | [13] | [14]

C/C(=C\[C@H](C)C(=O)CCCC1CC(=O)NC(=O)C1)C(O)[C@@H](C)[C@H](O)C/C=C/CC/C=C/C(=O)O (stereo not given in full)
inactive: [1] | [15] | [3] | [4] | [16] | [6] | [7] | [8] | [9] | [11] | [12] | [13] | [14]

CCCCCCC[C@@H](C/C=C/CCC(=O)NCCc1c[nH]c2ccccc12)OC
active: [14] 23400 nM
inactive: [15] | [3] | [4] | [16] | [5] | [17] | [6] | [8] | [10] | [13]

O=C1CC(c2cc(O)cc(O)c2)Oc2cc(O)ccc21 (stereo not given)
inactive: [15] | [2] | [3] | [16] | [5] | [7] | [8] | [11] | [12] | [14]
active: [4] 3720 nM

CCCCCC[C@H](CCCCC[C@@H](O)C(N)=O)OC(=O)[C@@H]1CC=CN1C(=O)c1ccccc1O
active: [1] 6660 nM
inactive: [15] | [3] | [5] | [17] | [7] | [8] | [13] | [14]

CC12C[C@]3(O)O[C@@H](O1)[C@]1(COC(=O)c4ccccc4)[C@@H]3CC21OC1OC(CO)C(O)C(O)C1O (stereo not given in full)
inactive: [15] | [2] | [3] | [4] | [16] | [5] | [17] | [6] | [8] | [9] | [11] | [12] | [13] | [14]

Oc1ccc(C2c3c(O)cc(O)cc3[C@@H]3C(c4ccc(O)cc4)c4c(O)cc(O)cc4[C@H]23)cc1 (stereo not given in full)
inactive: [1] | [2] | [3] | [16] | [5] | [17] | [6] | [7] | [8] | [9] | [10] | [11] | [13] | [14]

CC1(C)C=Cc2c(ccc3c2OC[C@@H](c2ccc(O)cc2O)C3)O1
inactive: [1] | [15] | [3] | [16] | [17] | [6] | [8] | [9] | [10] | [11] | [14]
